Data: PubChem BioAssay AID2108 (National Center for Advancing Translational Sciences (NCATS), 2009)
Records with an inconclusive call do not appear. Calls of active or inactive are those of the source. Calls come from the whole dose curve; as a rule, active = well fitted curve in the direction sought with a large enough effect; inconclusive = small, poorly fitted or top-dose-only effect, or effect the other way, or another doubt; inactive = no such curve, though single readings can be large or run the other way.

The compounds below were run against Alpha-galactosidase A (Homo sapiens) (UniProt P06280) (assay: Confirmation of Inhibitors of Human alpha-Galactosidase Using Spleen Homogenate). Settings: alpha-galactosidase enzyme activity; series mostly up to 56.2 µM.
Alpha-galactosidase A (Homo sapiens), sequence (P06280 32-429 limits assumed): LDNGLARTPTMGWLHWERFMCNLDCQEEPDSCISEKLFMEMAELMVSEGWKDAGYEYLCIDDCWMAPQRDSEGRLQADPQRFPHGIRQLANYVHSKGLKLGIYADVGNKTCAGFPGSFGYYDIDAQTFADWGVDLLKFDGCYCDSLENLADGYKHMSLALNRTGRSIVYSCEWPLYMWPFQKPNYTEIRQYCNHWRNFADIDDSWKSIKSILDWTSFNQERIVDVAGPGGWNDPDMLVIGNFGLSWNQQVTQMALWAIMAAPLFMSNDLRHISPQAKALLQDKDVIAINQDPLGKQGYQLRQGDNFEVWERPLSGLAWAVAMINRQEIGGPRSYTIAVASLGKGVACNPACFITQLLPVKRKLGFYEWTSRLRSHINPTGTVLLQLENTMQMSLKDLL
Excerpt: NIH Chemical Genomics Center [NCGC]
NIH Molecular Libraries Probe Production Centers Network [MLPCN]
Assay Submitter (PI): Wei Zheng
Alpha-galactosidase is a homodimeric glycoprotein that hydrolyzes the terminal alpha-galactosyl moieties from glycolipids and glycoproteins. Deficiency of this enzyme results in Fabry Disease with progressive accumulation of globotriaosylceramide and other glycosphingolipids in vascular endothelial cells that causes renal failure, myocardial infarction and stroke, and premature death in patients. It has been reported that the improper folding and trafficking of alpha-galactosidase resulting from genetic mutations may account for a significant number of Fabry patients. […] We optimized this alpha-galactosidase assay in 1536-well plate format for identification of novel small molecule inhibitors or activators with structures other than the sugar analogs in order to develop new pharmacological chaperones. In particular, this assay is directed towards discovering compounds active in more natural setting, tissue homogenate, that may have been missed by screens of the purified enzyme under more stringent conditions. This assay attempted to confirm hits from the primary screening.
NCGC Assay Protocol Summary:
This is a fluorogenic enzyme assay with 4-methylumbelliferyl-alpha-D-galactopyranoside as the substrate and human spleen homogenate containing alpha-galactosidase as the enzyme preparation. Upon hydrolysis of this fluorogenic substrate, the resulting product, 4-methylumbelliferone (which excites at 365 nm and emits at 440 nm) can be detected by a fluorescence plate reader. Data were normalized to the controls for basal activity (without enzyme) and 100% activity (with enzyme). The AC50 values were determined from concentration-response data modeled with the standard Hill equation.
Assay buffer: 50 mM citric acid (titrated with potassium phosphate to pH 5.0), 0.01% Tween-20 (pH 5.0 is an optimal condition for this enzyme assay)
1536-well assay protocol for the alpha-galactosidase from human spleen homogenate:
(1) Add 2 ul/well spleen homogenate (1 ug)
(2) Add 23 nL compounds in DMSO solution. The final titration was 0.5 nM to 58 uM.
(3) Add 2 ul of substrate (1 mM final)
(4) Incubate at 37C for 40 min
(5) Add 2 ul stop solution (1M NaOH and 1M Glycine mixture, pH 10)
(6) Detect the assay plate in a ViewLux plate reader (PerkinElmer) with Ex=365 nm and Em=440nm.
Keywords: Alpha-galactosidase, Fabry Disease, pharmacological chaperone, chaperone therapy, high throughput screening, alpha- galactosidase inhibitor, MLSMR, MLSCN, NIH Roadmap, qHTS and NCGC

outcome, inactive:
O=S(=O)(c1ccccc1Br)N1CCOCC1
C=CCN1CCc2c(cc(O)c(O)c2Cl)C(c2ccccc2)C1 (stereo not given)
CCOC(=O)Nc1ccc2c(c1)N(C(=O)CN(CC)CC)c1ccccc1CC2
O=C(NN=C1c2ccccc2-c2ccccc21)c1cccc(S(=O)(=O)N2CCOCC2)c1
O=S(=O)(c1ccccc1)N1CCN(S(=O)(=O)c2ccccc2)CC1
Cc1c(Nc2c3ccccc3nc3ccccc23)c(=O)n(-c2ccccc2)n1C
O=C(O)c1cc(NCc2ccc3c(c2)OCO3)ccc1N1CCOCC1
COc1ccc(/C=C/c2nnc(NC(=O)CSc3ccc(C)cc3)s2)cc1
CCOc1cc(CNc2ccc(O)cc2)cc(Cl)c1OCc1ccccc1
O=C(COc1ccc2ccccc2c1)N1CCN(C(=O)c2ccco2)CC1
O=C(CSc1nc(C2CC2)nc2ccccc12)Nc1cccc(O)c1
N#Cc1c(N2CCN(c3ccc(F)cc3)CC2)nc(N)c2c(N)nc3c(c12)CC(=O)N3C1CC1
Cc1ccc2oc(C(=O)Nc3ccc(S(=O)(=O)N4CCCCC4C)cc3)cc(=O)c2c1 (stereo not given)
Oc1ccccc1C1CC(c2cccs2)=NC(c2ccc(Cl)cc2)N1 (stereo not given)
CCOc1c(Br)cc(CNc2ccc(N3CCOCC3)cc2)cc1OC
COc1ccc(S(=O)(=O)N2CCN(C(=O)COc3ccc4c(C)cc(=O)oc4c3)CC2)cc1
O=C(Nc1nc2c(s1)CN(Cc1ccccc1)CC2)C1CCCC1
CCN1CCc2nc(NC(=O)CC(c3ccccc3)c3ccccc3)sc2C1
Cc1ccc(-c2nc3ncccn3c2Nc2ccc3c(c2)OCO3)o1
O=S(=O)(c1cccnc1)N1CCOCC1
Cc1ccc2c(=O)c3ccccc3n(CCCN)c2c1C
Cc1cc(/C=N/Nc2ccc([N+](=O)[O-])cn2)c(C)n1-c1ccc(C(=O)O)cc1
Cc1ccc(-c2nc(-c3cc4cc(Cl)ccc4oc3=O)sc2C)cc1
O=S(=O)(c1ccc2ccccc2c1)N1CCOCC1
COC(=O)CSc1ccc(C#N)c(SCC(=O)OC)c1
CCCc1cc(-c2nc(N)ncc2-c2ccc3c(c2)OCCCO3)c(O)cc1OC
COC(=O)c1ccccc1S(=O)(=O)N1CCOCC1
C(=C/c1nccc2c1[nH]c1ccccc12)/c1ccc2c(c1)OCO2
O=S(=O)(c1cccc(Br)c1)N1CCOCC1
Cc1nc(SCC(=O)N2CCN(c3ccccc3)CC2)c2oc3ccccc3c2n1
CCN(CC)S(=O)(=O)c1ccc2c(c1)-c1cc(S(=O)(=O)N(CC)CC)ccc1C2=NNC(N)=S
CCc1cc(-c2n[nH]c(C)c2-c2nc3ccccc3n2C)c(O)c(CN2CCN(C)CC2)c1O
Fc1ccc(CNc2ccc(N3CCN(Cc4ccccc4)CC3)cc2)cc1
Cc1sc(-c2cc3c(ccc4ccccc43)oc2=O)nc1-c1ccccc1
CC(C)C[C@H](NC(=O)c1nc[nH]c1C(=O)NCC(=O)OCc1ccccc1)C(=O)OC(C)(C)C
COC(=O)c1ccc(CSc2cc(C)c3cccc(C)c3n2)o1
O=C(O)c1cc2c(ccc3ccccc32)o1
Cc1ccc(S(=O)(=O)N2CCOCC2)cc1C
C[C@H](NC(=O)/C(C#N)=C/c1ccc(O)c(O)c1)c1ccccc1
CN(C)CC/C=C1/c2ccccc2Sc2c(O)cc(Cl)cc21
